From PubChem BioAssay (Tox21) come the findings set out here.

Inconclusive results are not listed. Where a call stands in place of a potency, no number is given. The source made the active and inactive calls. Calls follow the shape of the full dose curve.
Potency is read from the fitted curve at half-maximal effect.

In this assay the target is 5-hydroxytryptamine receptor 2A (Homo sapiens) (UniProt P28223). Put plainly: 5-hydroxytryptamine receptor 2A (HTR2A) small molecule agonists, cell-based qHTS assay (AID 1963587). Also: nearly all actives have a fitted effect of over 30% in size. The conditions noted are these: HTR2A-CHO cells, calcium flux fluorescence, agonist mode; series mostly up to 76.8 µM. The text has this: National Center for Advancing Translational Sciences [NCATS]
Sequence of 5-hydroxytryptamine receptor 2A (Homo sapiens) (P28223 whole entry, looked up): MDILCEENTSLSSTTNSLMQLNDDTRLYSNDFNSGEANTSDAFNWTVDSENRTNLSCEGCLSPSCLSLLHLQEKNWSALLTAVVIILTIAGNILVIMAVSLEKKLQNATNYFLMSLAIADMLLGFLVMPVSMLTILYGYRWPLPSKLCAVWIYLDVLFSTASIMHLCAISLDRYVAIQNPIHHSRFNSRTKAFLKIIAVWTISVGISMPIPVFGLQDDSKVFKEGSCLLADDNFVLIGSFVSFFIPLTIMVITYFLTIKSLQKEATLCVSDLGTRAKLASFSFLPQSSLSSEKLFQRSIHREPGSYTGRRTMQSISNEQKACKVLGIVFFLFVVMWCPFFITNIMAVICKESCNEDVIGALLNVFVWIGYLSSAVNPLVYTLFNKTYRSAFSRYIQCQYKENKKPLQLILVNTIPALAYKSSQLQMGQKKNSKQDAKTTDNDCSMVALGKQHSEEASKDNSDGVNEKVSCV
Division of Preclinical Innovation [DPI]
U.S. Environmental Protection Agency [EPA]
National Institutes of Environmental Health Sciences [NIEHS]
National Toxicology Program [NTP]
U.S. Food and Drug Administration [FDA]
The HTR2A receptor is a subtype of the 5-HT2 receptor that belongs to the serotonin receptor family and is a G protein-coupled receptor (GPCR). The HTR2A-CHO cell line stably expressing human 5-hydroxytryptamine receptor 2A (HTR2A) can be used for screening agonists of interactions between 5-HT2 and its ligands. The HTR2A-CHO calcium flux assay is a homogeneous fluorescence-based assay for detecting the intracellular calcium level using FDSS kinetic plate reader system.
HTR2A-CHO cells were dispensed at 2000 cells/3uL/well in 1536-well black-clear bottom plates using a Multidrop Dispenser. After the assay plates were incubated at a 37 C/5% CO2 incubator for 18 h, 3 uL of Dye Loading Buffer was transferred to the assay plate by a Flying Reagent Dispenser. The assay plates were incubated at 37 C for 1h. For agonist mode, 23 nL of compounds dissolved in DMSO, positive controls or DMSO only was transferred to the assay plate by a pin tool. The fluorescence intensity in the plates was measured using FDSS 7000EX kinetic plate reader for 2 min at 1 sec intervals.
On the technique in general: qHTS replaces the single test concentration by a dilution series.
As for `Cc1ccc(O)c(-n2nc3ccccc3n2)c1`, the Potency result is “inactive”.
`CCC(C)(O)CCCC(C)C` (stereo not given): the Potency result was “inactive”.
To `O=S(=O)(O)c1ccc2cc(O)ccc2c1` belongs “inactive”; to `CCCCCCCCOc1ccc(C(=O)c2ccccc2)c(O)c1`, “inactive”; to `Brc1cc(Oc2cc(Br)c(Br)c(Br)c2Br)c(Br)c(Br)c1Br`, “inactive”.
For `COc1ccc(NC(C)=O)cc1N`, the Potency entry was “inactive”.
The result for `Cc1ccc(C(C)C)cc1` reads “inactive”; that for `C=CC(=O)OCCC(=O)O`, “inactive”.
With `C=CCOC(=O)c1ccccc1C(=O)OCC=C`, the Potency entry was “inactive”.
The result for `O=C(O)c1cccc(C(=O)O)c1` reads “inactive”; that for `O=C1c2c(O)cccc2Cc2cccc(O)c21`, “inactive”; that for `Nc1nc2ncc(CNc3ccc(C(=O)N[C@@H](CCC(=O)O)C(=O)O)cc3)nc2c(=O)[nH]1`, “inactive”.
`COc1ccc(C(Cl)=C(c2ccc(OC)cc2)c2ccc(OC)cc2)cc1`: the Potency entry is “inactive”.
Consider `CCCCC(CC)C(=O)O` (stereo not given), for which the Potency result is “inactive”.
Regarding `CCCCOCCOCCOC(C)=O`, the Potency entry is “inactive”.
`OCC1CCCO1` (stereo not given): the Potency entry is “inactive”.
The result for `Cc1occc(=O)c1O` reads “inactive”; that for `CCCCNS(=O)(=O)c1ccccc1`, “inactive”.
Turning to `COc1c(Cl)c(Cl)c(Cl)c(Cl)c1Cl`, the Potency result was “inactive”.
For the molecule `CCCCCC1=CCCC1=O`, the Potency result is “inactive”.
As for `Cc1ccc(N)c(S(=O)(=O)O)c1`, the Potency result is “inactive”.
With `Cc1cc(Cc2ccc(N)c(C)c2)ccc1N`, the Potency entry is “inactive”.
For the molecule `O=S1(=O)CCCO1`, the Potency entry was “inactive”.
Consider `CN(C)C(=O)Nc1ccc(Cl)c(Cl)c1`, for which the Potency entry was “inactive”.
For the molecule `c1ccc2cc3c(ccc4ccccc43)cc2c1`, the Potency entry was “inactive”.
For `CCO[Si](CCCN)(OCC)OCC`, the Potency result is “inactive”.
Turning to `CCCCCCCCCCCCc1ccccc1O`, the Potency entry is “inactive”.
As to `O=C1OC2(c3ccccc31)c1cc(I)c(O)c(I)c1Oc1c2cc(I)c(O)c1I`, the Potency is 31.3 µM (active) [middle of 4 runs].
Take `CC(=O)[C@H]1CC[C@H]2[C@@H]3CC=C4C[C@@H](O)CC[C@]4(C)[C@H]3CC[C@]12C`: the Potency result is “inactive”.
For the molecule `COc1ccc(Nc2ccccc2)c(C)c1`, the Potency result was “inactive”.
For the molecule `CN1C(=O)CC[C@H]1c1cccnc1`, the Potency result is “inactive”.
For the molecule `O=C1CCc2ccccc2O1`, the Potency result is “inactive”.
The result for `CN(C)CCOCCN(C)C` reads “inactive”.
For the molecule `CC(O)COCC(C)O` (stereo not given), the Potency entry is “inactive”.
The result for `NC(=NCCCCCCN=C(N)/N=C(\N)Nc1ccc(Cl)cc1)/N=C(\N)Nc1ccc(Cl)cc1` reads “inactive”.
To `Brc1nc2ccccc2s1` belongs “inactive”; to `C=CC(C)(C)C`, “inactive”; to `C=CC[N+](C)(C)CC=C`, “inactive”.
To `CCCCCCCCCCCCCCCCO` belongs “inactive”; to `NNc1ccc(C(=O)O)cc1`, “inactive”.
